Reference: PubChem BioAssay (EPA / NIEHS)
The source made the active and inactive calls. The calls were made as follows: active = hit-call score of the fitted dose curve at least 0.9, where 1 is the maximum; inactive = score below 0.9.

Experiment: Tanguay_ZF_120hpf_BRN: Oregon State University Tanguay Lab 120 Hour Post-fertilization zebrafish Assay for Brain Region Malformation (AID 2284402)
Experimental: Tanguay_ZF_120hpf is a whole embryo, multiplexed endpoint assay using zebrafish larvae exposed for 120 hours post fertilization on a 96-well plate.Tanguay_ZF_120hpf_BRN is one of one assay component(s) measured or calculated from the Tanguay_ZF_120hpf assay. It is designed to make measurements of zebrafish development as detected with brightfield microscopy of developing zebrafish embryos.Data from the assay component Tanguay_ZF_120hpf_BRN was analyzed into 1 assay endpoints. This assay endpoint, Tanguay_ZF_120hpf_BRN, was analyzed in the positive analysis fitting direction relative to DMSO as the negative control and baseline of activity. Using a type of morphology reporter, gain-of-signal activity can be used to understand changes in developmentals as they relate to the whole embryo. To generalize the intended target to other relatable targets, this assay endpoint is annotated to the zebrafish development intended target family, where the subfamily is brain morphogenesis.
Zebrafish husbandry: Tropical 5D wild-type adult zebrafish were housed in at an approximate density of 1000 per 100 gallon tank at the Sinnhuber Aquatic Research Laboratory, Oregon State University, Corvallis, OR. Each tank was kept at standard laboratory conditions of 28C on a 14-h light/10-h dark photoperiod in fish water consisting of reverse osmosis water supplemented with a commercially available salt (Instant Ocean). Spawning funnels were placed into the tanks the night prior, and embryos were collected and staged. To increase bioavailability, the chorion was enzymatically removed using pronase (63.6mg/ml, >/= 3.5U/mg, Sigma-Aldrich: P5147) at 4 hours post fertilization (hpf) using a custom automated dechorionator.Chemical exposures: Six hpf dechorionated embryos were placed 1 embryo per well in a 96-well plate prefilled with 90 ul of EM using automated embryo placement systems (AEPS). Ten microliters of each row of dilution plate 2 was added to 2 exposure plates. The final DMSO concentration used was 0.64% (vol/vol). Thirty-two embryos were also exposed to 5uM trimethyltin chloride (positive control). Plates were sealed to prevent evaporation and foil covered to reduce light exposure and kept in a 28C incubator. Embryos were statically exposed until 120 hpf. At 24 hpf, embryos were assessed for photomotor response using a custom photomotor response analysis tool (PRAT) and for developmental toxicity endpoints (MO24: mortality at 24 hpf, DP: developmental progression, SM: spontaneous movement, and NC: notochord distortion). At 120 hpf, locomotor activity was measured using Viewpoint Zebralab and assessed for 13 endpoints. Zebrafish acquisition and analysis program (ZAAP), a custom program designed to inventory, acquire, and manage zebrafish data, was used to collect developmental endpoints as either present or absent (i.e., binary responses were recorded). If mortality occurred for an embryo (at either 24 or 120 hpf), the non-mortality endpoints were not measured.

Structure (SMILES)	outcome
C=CC(=O)OCC(F)(F)C(F)F	inactive
NC(=O)C(F)(F)C(F)(F)F	inactive
OCC(F)(F)OC(F)(F)C(F)(F)OC(F)(F)C(F)(F)OC(F)(F)CO	inactive
COC(=O)C(F)(F)C(F)(F)OC(F)(C(F)(F)F)C(F)(F)OC(F)=C(F)F (centres undefined)	inactive
O=C(O)C(F)(F)OC(F)(F)C(F)(F)OC(F)(F)C(=O)O	inactive
O=C(O)C(F)(OC(F)(F)C(F)(F)C(F)(F)F)C(F)(F)F (centres undefined)	inactive
O=C(O)C=CC(F)(C(F)(F)F)C(F)(F)F	inactive
O=C(O)C(F)(F)OC(F)(F)C(F)(F)OC(F)(F)F	inactive
O=S(=O)(F)C(F)(F)C(F)(F)C(F)(F)C(F)(F)C(F)(F)C(F)(F)C(F)(F)C(F)(F)F	inactive
CC(O)C(F)(F)C(F)(F)F (centres undefined)	inactive
OCC(F)(F)OC(F)(F)C(F)(F)OC(F)(F)C(F)(F)OC(F)(F)F	inactive
FC(F)(F)C(F)(C(F)(F)F)C(F)(F)C(F)(F)CC1CO1 (centres undefined)	inactive
O=C(O)C(F)(F)C(F)(F)C(=O)O	inactive
OCC(F)(F)OC(F)(F)C(F)(F)OC(F)(F)CO	inactive
